Experimental data published in the supplement of paper PMC10849652.
Targets with a hit are over-represented here; the source holds about 7,900 in all. About 0.6% of all pairs of compound and target were hits.

Legend:
Test in all cases: log2 fold change, soluble protein after heating vs DMSO (PISA); higher = thermal stabilisation; K562 cells, 10 uM, 30 min; active = over 0.2 and 3.5 SD of the protein, either way, in both replicates (recomputed)
[1] = target: YWHAB (UniProt P31946)
Method in brief: (§1)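 For each measurement, 10 μM compound was applied for 30 min to K562 cells at 2×10^6 cells/mL. Aliquots were heated for 3 min across 48°C-58°C, pooled, and extracted in PBS with 0.5% NP-40 at 4°C; the supernatant after 21,000xg for 90 min was soluble protein. This was quantified by TMTpro 16plex LC-MS/MS with channel sums equalised, and thermal stability was reported relative to control samples from duplicates, on a log2 fold-change scale.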

[2] = target: YWHAQ (UniProt P27348)
Sequence of YWHAQ (P27348 whole entry, looked up): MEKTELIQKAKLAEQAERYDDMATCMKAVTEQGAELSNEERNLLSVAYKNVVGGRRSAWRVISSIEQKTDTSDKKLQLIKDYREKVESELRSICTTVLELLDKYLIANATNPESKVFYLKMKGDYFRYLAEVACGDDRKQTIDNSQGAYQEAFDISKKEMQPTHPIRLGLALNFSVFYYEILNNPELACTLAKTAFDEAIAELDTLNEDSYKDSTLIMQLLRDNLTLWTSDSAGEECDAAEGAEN
Method in brief: as §1

[3] = target: YWHAZ (UniProt E7ESK7)
Method in brief: as §1

[4] = target: YWHAZ (UniProt P63104)
Method in brief: as §1

[5] = target: YY1 (UniProt P25490)
Sequence of YY1 (P25490 whole entry, looked up): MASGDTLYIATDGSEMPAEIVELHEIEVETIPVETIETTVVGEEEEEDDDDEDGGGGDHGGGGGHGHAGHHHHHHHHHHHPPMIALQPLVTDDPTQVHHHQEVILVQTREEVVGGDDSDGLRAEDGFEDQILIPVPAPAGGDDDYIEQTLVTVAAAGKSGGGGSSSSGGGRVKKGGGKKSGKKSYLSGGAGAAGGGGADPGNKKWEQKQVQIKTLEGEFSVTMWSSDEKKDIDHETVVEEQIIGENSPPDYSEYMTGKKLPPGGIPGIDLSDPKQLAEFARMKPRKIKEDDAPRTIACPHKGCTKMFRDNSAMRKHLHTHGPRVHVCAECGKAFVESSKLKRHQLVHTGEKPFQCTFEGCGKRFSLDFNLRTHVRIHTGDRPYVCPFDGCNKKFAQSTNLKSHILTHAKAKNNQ
Method in brief: as §1

[6] = target: ZADH2 (UniProt Q8N4Q0)
Method in brief: as §1

[7] = target: ZBTB17 isoform 2 (UniProt Q13105)
Sequence of ZBTB17 isoform 2 (Q13105 whole entry, looked up, canonical isoform): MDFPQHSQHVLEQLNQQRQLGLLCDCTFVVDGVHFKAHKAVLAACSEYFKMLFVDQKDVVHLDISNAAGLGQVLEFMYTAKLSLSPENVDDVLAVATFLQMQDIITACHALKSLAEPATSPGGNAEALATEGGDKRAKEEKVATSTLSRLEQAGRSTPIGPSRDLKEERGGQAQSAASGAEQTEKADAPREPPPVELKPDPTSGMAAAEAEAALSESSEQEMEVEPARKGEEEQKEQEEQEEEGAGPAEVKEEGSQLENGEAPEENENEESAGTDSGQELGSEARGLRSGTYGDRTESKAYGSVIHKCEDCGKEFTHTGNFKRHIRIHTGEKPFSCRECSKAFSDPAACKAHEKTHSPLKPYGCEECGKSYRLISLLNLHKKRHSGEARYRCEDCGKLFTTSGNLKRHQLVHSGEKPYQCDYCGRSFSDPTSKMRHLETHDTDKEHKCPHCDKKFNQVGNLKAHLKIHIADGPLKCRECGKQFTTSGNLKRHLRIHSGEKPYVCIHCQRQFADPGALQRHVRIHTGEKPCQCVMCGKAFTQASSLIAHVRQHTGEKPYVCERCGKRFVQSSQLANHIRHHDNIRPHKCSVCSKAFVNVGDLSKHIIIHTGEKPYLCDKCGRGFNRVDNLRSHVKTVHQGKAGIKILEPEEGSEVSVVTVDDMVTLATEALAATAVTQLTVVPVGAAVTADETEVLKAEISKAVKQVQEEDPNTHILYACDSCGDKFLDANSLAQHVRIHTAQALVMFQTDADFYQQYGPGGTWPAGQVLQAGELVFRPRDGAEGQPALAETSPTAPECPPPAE
Method in brief: as §1

[8] = target: ZBTB21 (UniProt Q9ULJ3)
Method in brief: as §1

[9] = target: ZBTB43 (UniProt O43298)
Sequence of ZBTB43 (O43298 whole entry, looked up): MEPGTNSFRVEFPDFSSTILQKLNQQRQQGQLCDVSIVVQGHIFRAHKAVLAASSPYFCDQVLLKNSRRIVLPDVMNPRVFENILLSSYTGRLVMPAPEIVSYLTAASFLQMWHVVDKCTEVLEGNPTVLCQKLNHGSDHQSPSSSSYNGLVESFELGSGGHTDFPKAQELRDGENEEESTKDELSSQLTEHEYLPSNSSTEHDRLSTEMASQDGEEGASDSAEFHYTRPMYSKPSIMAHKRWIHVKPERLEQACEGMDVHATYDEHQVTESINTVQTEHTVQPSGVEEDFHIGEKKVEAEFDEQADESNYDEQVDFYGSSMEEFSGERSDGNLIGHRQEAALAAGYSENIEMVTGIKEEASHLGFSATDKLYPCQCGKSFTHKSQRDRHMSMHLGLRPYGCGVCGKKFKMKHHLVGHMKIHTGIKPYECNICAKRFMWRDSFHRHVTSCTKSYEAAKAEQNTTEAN
Method in brief: as §1

[10] = target: ZC3H18 (UniProt Q86VM9)
Method in brief: as §1

[11] = target: ZC3H8 (UniProt Q8N5P1)
Sequence of ZC3H8 (Q8N5P1 whole entry, looked up): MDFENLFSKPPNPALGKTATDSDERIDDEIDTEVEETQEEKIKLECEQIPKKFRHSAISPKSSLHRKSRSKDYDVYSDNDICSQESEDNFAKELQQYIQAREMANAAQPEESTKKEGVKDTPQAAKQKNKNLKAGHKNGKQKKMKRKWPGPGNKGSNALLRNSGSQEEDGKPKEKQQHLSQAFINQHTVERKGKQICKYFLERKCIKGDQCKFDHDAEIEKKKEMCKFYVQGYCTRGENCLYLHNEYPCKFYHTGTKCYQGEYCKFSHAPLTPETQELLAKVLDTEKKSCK
Method in brief: as §1

[12] = target: ZC3HC1 (UniProt Q86WB0)
Sequence of ZC3HC1 (Q86WB0 whole entry, looked up): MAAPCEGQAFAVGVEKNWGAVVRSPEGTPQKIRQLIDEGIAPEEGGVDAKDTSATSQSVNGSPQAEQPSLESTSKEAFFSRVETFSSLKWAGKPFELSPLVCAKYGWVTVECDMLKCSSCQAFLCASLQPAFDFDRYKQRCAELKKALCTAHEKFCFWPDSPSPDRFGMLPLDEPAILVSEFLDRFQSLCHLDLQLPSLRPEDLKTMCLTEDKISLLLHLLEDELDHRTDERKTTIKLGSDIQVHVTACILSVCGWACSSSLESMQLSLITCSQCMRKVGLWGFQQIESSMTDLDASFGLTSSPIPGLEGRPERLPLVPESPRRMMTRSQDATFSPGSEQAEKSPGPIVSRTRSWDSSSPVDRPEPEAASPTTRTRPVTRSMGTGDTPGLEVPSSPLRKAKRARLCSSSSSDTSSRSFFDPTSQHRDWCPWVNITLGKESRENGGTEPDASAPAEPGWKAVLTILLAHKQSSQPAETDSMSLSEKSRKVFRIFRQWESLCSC
Method in brief: as §1

[13] = target: ZCCHC9 (UniProt Q8N567)
Sequence of ZCCHC9 (Q8N567 whole entry, looked up): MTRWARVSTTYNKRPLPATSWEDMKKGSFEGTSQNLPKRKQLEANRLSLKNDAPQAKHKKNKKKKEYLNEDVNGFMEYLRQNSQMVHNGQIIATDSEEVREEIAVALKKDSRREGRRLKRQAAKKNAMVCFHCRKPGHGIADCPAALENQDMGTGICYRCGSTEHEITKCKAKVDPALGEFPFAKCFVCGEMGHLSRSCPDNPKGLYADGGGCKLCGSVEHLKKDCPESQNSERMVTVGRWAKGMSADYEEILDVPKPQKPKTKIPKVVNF
Method in brief: as §1

[14] = target: ZDHHC17 (UniProt Q8IUH5)
Sequence of ZDHHC17 (Q8IUH5 whole entry, looked up): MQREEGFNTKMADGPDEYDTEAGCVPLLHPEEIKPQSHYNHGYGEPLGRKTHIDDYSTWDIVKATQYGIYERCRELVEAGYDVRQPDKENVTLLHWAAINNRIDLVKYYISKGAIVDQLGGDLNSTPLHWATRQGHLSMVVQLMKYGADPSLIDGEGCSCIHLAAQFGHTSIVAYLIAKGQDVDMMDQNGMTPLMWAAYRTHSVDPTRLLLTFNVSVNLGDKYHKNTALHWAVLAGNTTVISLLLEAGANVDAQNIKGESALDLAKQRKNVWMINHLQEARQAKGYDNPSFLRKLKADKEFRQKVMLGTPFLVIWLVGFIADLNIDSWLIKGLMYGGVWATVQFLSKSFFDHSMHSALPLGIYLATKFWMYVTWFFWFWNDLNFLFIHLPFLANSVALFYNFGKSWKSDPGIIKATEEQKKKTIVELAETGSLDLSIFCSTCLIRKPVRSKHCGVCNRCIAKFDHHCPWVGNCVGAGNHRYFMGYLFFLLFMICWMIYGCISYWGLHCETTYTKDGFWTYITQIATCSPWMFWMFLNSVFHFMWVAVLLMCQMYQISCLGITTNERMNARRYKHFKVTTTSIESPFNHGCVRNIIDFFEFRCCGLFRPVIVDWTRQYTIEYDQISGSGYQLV
Method in brief: as §1

[15] = target: ZDHHC20 (UniProt Q5W0Z9)
Method in brief: as §1

[16] = target: ZDHHC5 (UniProt Q9C0B5)
Sequence of ZDHHC5 (Q9C0B5 whole entry, looked up): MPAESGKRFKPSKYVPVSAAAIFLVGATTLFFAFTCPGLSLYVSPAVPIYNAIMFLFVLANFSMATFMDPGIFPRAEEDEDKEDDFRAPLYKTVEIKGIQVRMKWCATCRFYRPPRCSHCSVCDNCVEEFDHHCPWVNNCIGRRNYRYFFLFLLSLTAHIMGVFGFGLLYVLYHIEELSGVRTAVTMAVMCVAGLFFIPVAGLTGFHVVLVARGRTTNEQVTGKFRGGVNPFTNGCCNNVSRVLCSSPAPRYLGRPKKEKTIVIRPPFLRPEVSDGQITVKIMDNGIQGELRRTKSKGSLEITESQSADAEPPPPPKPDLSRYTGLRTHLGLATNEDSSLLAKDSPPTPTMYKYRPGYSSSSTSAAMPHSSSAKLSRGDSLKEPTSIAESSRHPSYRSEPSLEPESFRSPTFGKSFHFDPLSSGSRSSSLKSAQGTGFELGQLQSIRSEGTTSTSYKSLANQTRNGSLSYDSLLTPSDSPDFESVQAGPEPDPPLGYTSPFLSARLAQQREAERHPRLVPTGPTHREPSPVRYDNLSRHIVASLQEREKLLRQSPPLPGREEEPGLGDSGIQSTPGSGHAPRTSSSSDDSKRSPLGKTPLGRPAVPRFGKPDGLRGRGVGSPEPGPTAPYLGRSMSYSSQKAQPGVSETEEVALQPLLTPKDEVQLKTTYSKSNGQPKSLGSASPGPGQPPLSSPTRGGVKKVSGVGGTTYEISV
Method in brief: as §1

[17] = target: ZDHHC7 isoform 2 (UniProt Q9NXF8)
Method in brief: as §1

[18] = target: ZDHHC8 isoform 3 (UniProt Q9ULC8)
Method in brief: as §1

[19] = target: ZDHHC6 (UniProt Q9H6R6)
Sequence of ZDHHC6 (Q9H6R6 whole entry, looked up): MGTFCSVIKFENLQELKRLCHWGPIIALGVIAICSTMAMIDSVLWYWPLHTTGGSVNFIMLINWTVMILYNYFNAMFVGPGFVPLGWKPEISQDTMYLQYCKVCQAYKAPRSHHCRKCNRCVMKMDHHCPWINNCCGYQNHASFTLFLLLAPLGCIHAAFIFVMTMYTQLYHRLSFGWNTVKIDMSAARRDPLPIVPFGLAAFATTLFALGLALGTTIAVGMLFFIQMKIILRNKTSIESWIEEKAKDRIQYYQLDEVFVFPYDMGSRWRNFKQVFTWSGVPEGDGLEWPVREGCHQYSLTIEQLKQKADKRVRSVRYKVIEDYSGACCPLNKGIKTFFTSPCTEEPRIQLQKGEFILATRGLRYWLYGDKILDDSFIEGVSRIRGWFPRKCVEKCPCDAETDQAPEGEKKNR
Method in brief: as §1

Measured: log2 fold change

CN1CCc2c(c3ccccc3n2Cc2ccc(C(=O)NO)cc2)C1 [Tubastatin A]
inactive: [1] -0.014 | [2] -0.026 | [3] 0.102 | [4] -0.004 | [5] -0.011 | [6] -0.007 | [7] 0.049 | [8] -0.132 | [9] -0.018 | [10] 0.129 | [11] -0.034 | [12] 0.07 | [13] 0.103 | [14] -0.012 | [15] 0.02 | [16] 0.051 | [17] -0.003 | [18] 0.058

CC(C)(C)Cn1c(N)nc2ccc(-c3[nH]c(C(C)(C)C)nc3-c3ccc(F)cc3)nc21 [ralimetinib]
inactive: [1] -0.063 | [2] 0.237 | [3] -0.031 | [4] 0.145 | [5] 0.002 | [6] 0.169 | [8] 0.121 | [9] 0.012 | [10] 0.03 | [11] 0.047 | [12] 0.035 | [13] 0.017 | [14] -0.099 | [15] -0.187 | [16] -0.001 | [17] -0.033

O=C(Nc1cccc(Nc2ncc(Br)c(NCCc3cnc[nH]3)n2)c1)N1CCCC1
inactive: [1] 0.006 | [2] -0.089 | [3] -0.031 | [4] 0.011 | [5] -0.065 | [6] 0.001 | [7] -0.014 | [8] 0.107 | [9] -0.052 | [10] -0.126 | [11] 0.038 | [12] -0.078 | [13] 0.08 | [14] 0.011 | [15] -0.025 | [16] -0.076 | [17] 0.028 | [18] 0.06

Cc1ccc(NC(=O)c2ccc(CN3CC[C@H](N(C)C)C3)c(C(F)(F)F)c2)cc1Nc1nccc(-c2cncnc2)n1 [bafetinib]
inactive: [1] -0.008 | [2] -0.035 | [3] -0.131 | [4] -0.022 | [5] -0.044 | [6] -0.08 | [7] 0.07 | [8] 0.194 | [9] -0.006 | [10] 0.033 | [11] 0.052 | [12] 0.018 | [13] 0.144 | [14] -0.007 | [15] 0.104 | [16] 0 | [18] -0.03

COc1cc(C(=O)O)ccc1NC(=O)[C@@H]1N[C@@H](CC(C)(C)C)[C@](C#N)(c2ccc(Cl)cc2F)[C@H]1c1cccc(Cl)c1F [idasanutlin]
inactive: [1] -0.053 | [2] -0.084 | [3] -0.061 | [4] -0.026 | [5] 0.077 | [6] -0.235 | [8] 0.026 | [9] 0.002 | [10] 0.23 | [11] 0.109 | [12] -0.012 | [13] 0.139 | [14] -0.048 | [15] -0.014 | [16] -0.111 | [17] -0.013

CC(C)(O)CC(=O)NCCn1ccc2ncnc(Nc3ccc(Oc4cccc(C(F)(F)F)c4)c(Cl)c3)c21
inactive: [1] -0.013 | [2] -0.084 | [3] 0.021 | [4] 0.027 | [5] -0.026 | [8] 0.101 | [9] 0.175 | [10] 0.034 | [11] 0.064 | [12] -0.179 | [13] 0.166 | [14] 0.062 | [15] -0.082 | [16] 0.033 | [17] -0.026
active: [6] -0.323 | [19] -0.932 | [18] 0.486

Cn1cc(-c2ccc3c(c2)CCN3C(=O)Cc2cccc(C(F)(F)F)c2)c2c(N)ncnc21
inactive: [1] 0.005 | [2] 0.124 | [3] 0.102 | [4] 0.052 | [5] 0.004 | [6] 0.04 | [8] 0.122 | [9] 0.023 | [10] -0.03 | [11] -0.084 | [12] 0.014 | [13] -0.074 | [14] 0.018 | [15] -0.036 | [16] -0.02 | [17] -0.088

Cc1ccc2c(=O)c3ccccc3n(CCCN)c2c1C
inactive: [1] -0.072 | [2] -0.055 | [3] 0.029 | [4] -0.009 | [6] 0.038 | [8] -0.183 | [11] -0.277 | [12] -0.091 | [13] -0.187 | [14] 0.037 | [15] 0.028 | [16] 0.08 | [17] 0.005 | [18] 0.02
active: [5] -0.433 | [7] 1.05 | [9] -1.06 | [10] -0.612

FC(F)(F)c1ccc(/C=C/c2nc(COc3ccc(CCCCn4ccnn4)cc3)co2)cc1 [mubritinib]
inactive: [1] 0.045 | [2] 0.049 | [3] 0.11 | [4] 0.015 | [5] -0.055 | [7] -0.131 | [8] 0.003 | [10] -0.042 | [11] -0.102 | [12] -0.049 | [13] -0.087 | [14] 0.051 | [15] 0.03 | [16] 0.025
active: [6] -0.294

CCCc1cc(C)[nH]c(=O)c1CNC(=O)c1cc(-c2ccnc(N3CCN(C)CC3)c2)cc2c1cnn2C(C)C
inactive: [1] -0.031 | [2] 0.241 | [3] -0.393 | [4] 0.056 | [5] -0.006 | [6] 0.004 | [7] -0.158 | [8] -0.008 | [10] -0.011 | [11] -0.027 | [12] 0.029 | [13] 0.057 | [14] -0.061 | [15] -0.079 | [16] 0.095

C[C@@H]1COCCN1c1cc(C2(S(C)(=O)=O)CC2)nc(-c2cccc3[nH]ccc23)n1
inactive: [1] 0.025 | [2] 0.074 | [3] 0.165 | [4] 0.011 | [5] 0.02 | [6] 0.22 | [8] -0.101 | [9] -0.088 | [10] -0.008 | [11] -0.151 | [12] 0.119 | [13] -0.381 | [14] 0.005 | [15] 0.131 | [16] -0.011 | [19] 0.067 | [17] -0.037 | [18] 0.284

Fc1ccc(Cl)cc1-c1nc(Nc2ccncc2)c2nccnc2n1
inactive: [1] 0.048 | [2] 0.146 | [3] 0.099 | [4] 0.081 | [5] 0.073 | [6] -0.011 | [8] -0.022 | [9] -0.194 | [10] -0.134 | [11] -0.275 | [12] 0.128 | [13] -0.378 | [14] -0.006 | [15] 0.152 | [16] -0.002 | [19] -0.083 | [17] 0.093 | [18] 0.028

CN1CC[C@H](c2c(O)cc(O)c3c(=O)cc(-c4ccccc4Cl)oc23)[C@H](O)C1 [alvocidib]
inactive: [1] -0.06 | [2] -0.192 | [3] -0.003 | [4] -0.056 | [5] -0.099 | [6] -0.05 | [8] -0.067 | [9] 0.008 | [10] -0.217 | [11] 0.189 | [12] -0.318 | [13] 0.321 | [14] -0.027 | [15] -0.016 | [16] -0.038 | [17] 0.077

C/C(=N\NC(=O)c1cccc(S(=O)(=O)N2CCOCC2)c1)c1cc(Cl)ccc1O
active: [6] 0.372
inactive: [1] 0.005 | [2] 0.204 | [3] -0.037 | [4] 0.061 | [5] 0.072 | [8] 0.068 | [9] 0.02 | [10] 0.01 | [11] -0.128 | [12] 0.199 | [13] -0.224 | [14] -0.004 | [15] -0.048 | [16] 0.003 | [17] 0.057

CO[C@H]1C[C@@H]2CC[C@@H](C)[C@@](O)(O2)C(=O)C(=O)N2CCCC[C@H]2C(=O)O[C@H]([C@H](C)C[C@@H]2CC[C@H](n3cnnn3)[C@H](OC)C2)CC(=O)[C@H](C)/C=C(\C)[C@@H](O)[C@@H](OC)C(=O)[C@H](C)C[C@H](C)/C=C/C=C/C=C/1C [zotarolimus]
inactive: [1] 0.015 | [2] 0.196 | [3] -0.072 | [4] 0.107 | [5] -0.01 | [6] 0.07 | [8] 0.004 | [9] -0.036 | [10] 0.041 | [11] 0.029 | [12] 0.052 | [13] -0.044 | [14] 0.039 | [15] -0.15 | [16] -0.085 | [17] -0.245

C[C@@H](N)c1ccc(C(=O)Nc2ccnc3[nH]ccc23)cc1
inactive: [1] -0.065 | [2] -0.302 | [3] 0.179 | [4] -0.178 | [5] -0.071 | [6] -0.071 | [8] 0.125 | [9] -0.013 | [10] -0.103 | [11] 0.218 | [12] -0.213 | [13] 0.359 | [14] -0.03 | [15] 0.051 | [16] 0.006 | [17] -0.065
